We go through 35 compounds from PubChem BioAssay (NCI).

This is part of a sample that, as a whole, favours compounds with a hit. Of some 83,000 tested, about 20% had one in any assay.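 Values shown are percent growth following 48 h exposure of cells in 96-well plates to a single concentration of compound; below 10 was considered active.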 Activity calls are given as the source filed them.

This experiment concerns MDA-MB-468 breast. The experiment is described as follows: NCI-60 one-dose screen, 48 h (100 = growth as untreated, 0 = no growth, -100 = all killed). Conditions: 10 µM unless noted.
In the case of `COc1cc2c(cc1O)CC[C@@H]1[C@@H]2CC[C@]2(C)[C@@H](OCCCN(C)C)CC[C@@H]12`, the growth is -58.5% (active).
To `CCOC(=O)c1c(C)oc2ncnc(N3CCN(C(=O)COc4ccc(SC)cc4)CC3)c12` belongs 81.9% (inactive); to `CC(C)(C)n1nnnc1C(Nc1cccc2c1OCO2)c1cc2cccc3ccc4cccc1c4c32` (stereo not given), 51.7% (inactive); to `CC[C@@H](C(=O)[C@@H](C)[C@@H](O)[C@H](C)[C@@H]1O[C@@H]([C@@H](CC)C(=O)NCCc2ccc(F)cc2)CC[C@@H]1C)C1O[C@]2(C=CC(=O)[C@]3(CC[C@@](C)([C@H]4CC[C@](O)(CC)[C@H](C)O4)O3)O2)[C@H](C)C[C@@H]1C` (stereo not given in full), 13.5% (inactive).
On to `COc1ccc(CC(C#N)c2cc3ccccc3[nH]2)cc1` (stereo not given), for which the growth was 89.6% (inactive).
To `COc1cc(-c2nc(C(=O)NCC(=O)O)nn2-c2ccc(Cl)cc2)cc(OC)c1OC` belongs 113% (inactive); to `CCN1C(=O)N(CC)C2C1NN=c1s/c(=C\c3ccccn3)c(=O)n12` (stereo not given), -26.9% (active); to `C/C(=N/NC(N)=S)c1sc(Nc2cccc(Cl)c2)nc1C`, 47.3% (inactive).
On to `Cc1ccc(NCCNCC(C)(C)O)c2c(=O)c3ccc(Cl)cc3sc12`, for which the growth is -28.9% (active).
Take `Cc1ccc(C(=O)N/N=C/c2ccc3c(c2)OCO3)cc1`: the growth is 101% (inactive).
Regarding `O=C(NN1C(=O)CSC1c1ccc(Cl)cc1)c1cccnc1` (stereo not given), the growth is 115% (inactive).
For the compound `O=C(CSc1nc2ccccc2c(=O)n1-c1ccccc1)N/N=C/c1ccc(Oc2ccc(Br)cc2)cc1`, the growth is 65.1% (inactive).
To `CCN(CC)c1ccc(/C=C\C(=O)c2ccc(NC(C)=O)cc2)cc1` belongs 10.7% (inactive).
Take `COc1cc2nc(-c3ccc(C#N)cc3)[nH]c(=O)c2cc1OC`: the growth is 113% (inactive).
Take `C#CC(=O)Nc1cccc2c1cc(C)n2-c1nc2c(c(NCc3ccccc3)n1)CCCC2`: the growth was -63.3% (active).
To `Clc1ccc2c(NCCNc3nc(Cl)nc4ccccc34)ccnc2c1` belongs -88.6% (active); to `C=C(C)[C@@H]1CC[C@@]2(C(=O)O)CC[C@]3(C)C(CCC4[C@@]5(C)CCC(OS(=O)(=O)c6ccccc6)C(C)(C)C5CC[C@]43C)C12` (stereo not given in full), 53.9% (inactive).
To `COc1ccc2nc(-c3ccc(Cl)cc3)cc(-c3nnc(SC/C(=N/O)c4ccccc4)o3)c2c1` belongs 9.96% (active).
To `COC(=O)CC[C@@H](C)[C@H]1CC[C@H]2C3CC[C@@H]4C[C@@H]5CC[C@]4(C)[C@@]3(O5)[C@H](Br)[C@@H](Br)[C@]12C` (stereo not given in full) belongs 99.5% (inactive).
As for `FC(F)(F)c1cc(-c2nnc3n2N=C(Cl)CS3)cc(C(F)(F)F)c1`, the growth was 84.4% (inactive).
To `CCOC(=O)c1cc(C)n(-c2ccc(C(=O)O)cc2)c1C` belongs 65.5% (inactive); to `Nc1cc(-c2c[nH]c3ccc(Br)cc23)nc2cc(-c3c[nH]c4ccc(Br)cc34)nn12`, -4.03% (active); to `COc1ccc(C2C=C(c3ccc(N)cc3)N=C3SC=CN32)cc1OC` (stereo not given), 101% (inactive).
Then `COC(=O)c1nc(-c2ccccc2)oc1S(=O)(=O)N1CCN(c2ccc(OC)cc2)CC1`, with 22.6% (inactive); and `COc1ccc2[nH]cc(-c3nc(-c4cn(C)c5c(Cl)nccc45)cs3)c2c1`, with 18.1% (inactive).
Consider `COc1cc2c(Nc3ccc(Br)cc3F)ncnc2cc1OCC1CCN(C)CC1`, for which the growth is -23.3% (active).
To `O=C(N/N=C\c1ccc(-c2ccc(Br)cc2)o1)c1cc2oc(-c3cccc(C(F)(F)F)c3)cc2[nH]1` belongs 126% (inactive); to `COCCNC(C)=O`, 96.1% (inactive); to `COc1ccc(/C=N/N=C(/c2ccccc2)c2ccc3nc(-c4ccc(Cl)cc4)[nH]c3c2)cc1`, 70% (inactive).
In the case of `CC(=O)OC[C@]1(C)C=C2C(=O)[C@](C)(O)C3(CC3)C(C)=C2[C@H]1OC(C)=O`, the growth is 21.6% (inactive).
To `CC(C)=CC(=O)OCC(=O)O[C@@H]1C[C@]2(C(C)C)O[C@@]1(C)[C@@H]1CC[C@@H](C)[C@H]1[C@@H]2OC(=O)/C=C/c1ccccc1` belongs 64.3% (inactive); to `N=C(N)c1ccc(-c2ccc(-c3cncc4ccccc34)s2)cc1F`, -90.6% (active); to `c1cc(NCCc2ccncc2)nc(-n2cnc3ccccc32)c1`, 95% (inactive).
To `FC(F)(F)c1[nH]ncc1-c1nc2c(N3CCCCC3)cc3[nH]ncc3c2c2c1CCCC2` belongs -25.6% (active).
Then `NC(=O)c1c(NC(=O)c2ccc(C(F)(F)F)cc2)sc2c1CCC(=O)C2`, with -30.7% (active).
